Measurements taken from PubChem BioAssay AID1159580 (chemical genetic matrix, 2015).
Hit rate of the full screen: of about 5,500 compounds, about 2,000 (36%) were called active. Another 18% or so got no clear call; they are omitted. Rule as the data show it: active = normalized growth mostly below about 0.91 (no sharp cut-off); inconclusive = no clear call, values can overlap the other calls; inactive = mostly above about 0.92. This is one part of the list.

Experiment: chemical genetic growth profiling, strain panel (AID 1159580);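 also: tested at 20 µM; growth read once vehicle control cultures reached saturation at 30 °C; 1 = growth at the plate median or of vehicle wells; lower values mean less growth of the strain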
Conditions: growth OD

Measured: normalized growth

O=[N+]([O-])c1cc([As](=O)(O)O)ccc1O
inactive: S. cerevisiae deletion strains, locus YJR075W, strain HOC1, stronger effect = lower value 1 | S. cerevisiae deletion strains, locus YKL009W, strain mrt4, stronger effect = lower value 0.986 | S. cerevisiae deletion strains, locus YKL068W, stronger effect = lower value 0.96 | S. cerevisiae deletion strains, locus YKL160W, strain elf1, stronger effect = lower value 0.959 | S. cerevisiae deletion strains, locus YKL190W, strain CNB1, stronger effect = lower value 0.983 | S. cerevisiae deletion strains, locus YKR091W, strain srl3, stronger effect = lower value 0.975 | S. cerevisiae deletion strains, locus YLL001W, strain dnm1, stronger effect = lower value 0.936 | S. cerevisiae deletion strains, locus YLL026W, stronger effect = lower value 0.97 | S. cerevisiae deletion strains, locus YLL041C, strain sdh2, stronger effect = lower value 0.965 | S. cerevisiae deletion strains, locus YLR027C, strain aat2, stronger effect = lower value 0.97 | S. cerevisiae deletion strains, locus YLR039C, strain RIC1, stronger effect = lower value 1.01 | S. cerevisiae deletion strains, locus YLR058C, strain SHM2, stronger effect = lower value 0.998 | S. cerevisiae deletion strains, locus YLR113W, strain HOG1, stronger effect = lower value 1.02 | S. cerevisiae deletion strains, locus YLR221C, strain rsa3, stronger effect = lower value 1 | S. cerevisiae deletion strains, locus YLR258W, strain gsy2, stronger effect = lower value 0.975 | S. cerevisiae deletion strains, locus YLR262C, strain YPT6 (second series), stronger effect = lower value 0.948 | S. cerevisiae deletion strains, locus YLR262C, strain YPT6, stronger effect = lower value 1.02 | S. cerevisiae deletion strains, locus YLR320W, strain mms22, stronger effect = lower value 0.984 | S. cerevisiae deletion strains, locus YLR330W, strain CHS5, stronger effect = lower value 0.988 | S. cerevisiae deletion strains, locus YLR342W, strain FKS1 (second series), stronger effect = lower value 1.07 | S. cerevisiae deletion strains, locus YLR342W, strain FKS1, stronger effect = lower value 0.978 | S. cerevisiae deletion strains, locus YLR357W, strain rsc2, stronger effect = lower value 0.92 | S. cerevisiae deletion strains, locus YLR370C, strain arc18, stronger effect = lower value 0.957 | S. cerevisiae deletion strains, locus YLR384C, strain iki3, stronger effect = lower value 0.938 | S. cerevisiae deletion strains, locus YML016C, strain PPZ1, stronger effect = lower value 0.988 | S. cerevisiae deletion strains, locus YML032C, strain rad52, stronger effect = lower value 0.929 | S. cerevisiae deletion strains, locus YML120C, strain ndi1, stronger effect = lower value 0.969 | S. cerevisiae deletion strains, locus YMR058W, strain fet3, stronger effect = lower value 0.977 | S. cerevisiae deletion strains, locus YMR125W, strain sto1, stronger effect = lower value 0.943 | S. cerevisiae deletion strains, locus YMR129W, stronger effect = lower value 0.981 | S. cerevisiae deletion strains, locus YMR205C, strain PFK2, stronger effect = lower value 0.983 | S. cerevisiae deletion strains, locus YMR231W, strain pep5, stronger effect = lower value 0.951 | S. cerevisiae deletion strains, locus YMR263W, strain SAP30, stronger effect = lower value 0.99 | S. cerevisiae deletion strains, locus YMR307W, strain GAS1, stronger effect = lower value 1.05 | S. cerevisiae deletion strains, locus YNL067W, strain RPL9B, stronger effect = lower value 0.991 | S. cerevisiae deletion strains, locus YNL071W, strain lat1, stronger effect = lower value 0.973 | S. cerevisiae deletion strains, locus YNL128W, strain TEP1, stronger effect = lower value 0.976 | S. cerevisiae deletion strains, locus YNL153C, strain GIM3, stronger effect = lower value 0.958 | S. cerevisiae deletion strains, locus YNL183C, strain NPR1, stronger effect = lower value 0.971 | S. cerevisiae deletion strains, locus YNL209W, strain ssb2, stronger effect = lower value 0.974 | S. cerevisiae deletion strains, locus YNL233W, strain BNI4, stronger effect = lower value 1.01 | S. cerevisiae deletion strains, locus YNL248C, strain rpa49, stronger effect = lower value 0.918 | S. cerevisiae deletion strains, locus YNL250W, strain rad50, stronger effect = lower value 0.93 | S. cerevisiae deletion strains, locus YNL322C, strain KRE1 (second series), stronger effect = lower value 0.974 | S. cerevisiae deletion strains, locus YNL322C, strain KRE1, stronger effect = lower value 0.991 | S. cerevisiae deletion strains, locus YNR049C, strain mso1, stronger effect = lower value 0.945 | S. cerevisiae deletion strains, locus YNR052C, strain pop2, stronger effect = lower value 1.03 | S. cerevisiae deletion strains, locus YOL006C, strain TOP1, stronger effect = lower value 1.06 | S. cerevisiae deletion strains, locus YOL012C, strain htz1 0.214 | S. cerevisiae deletion strains, locus YOL147C, strain pex11, stronger effect = lower value 0.987 | S. cerevisiae deletion strains, locus YOR001W, strain rrp6, stronger effect = lower value 0.965 | S. cerevisiae deletion strains, locus YOR061W, strain CKA2, stronger effect = lower value 0.991 | S. cerevisiae deletion strains, locus YOR069W, strain VPS5, stronger effect = lower value 0.989 | S. cerevisiae deletion strains, locus YOR070C, strain gyp1, stronger effect = lower value 0.965 | S. cerevisiae deletion strains, locus YOR080W, strain dia2, stronger effect = lower value 0.961 | S. cerevisiae deletion strains, locus YOR083W, strain WHI5, stronger effect = lower value 0.975 | S. cerevisiae deletion strains, locus YOR106W, strain vam3, stronger effect = lower value 0.96 | S. cerevisiae deletion strains, locus YOR144C, strain elg1, stronger effect = lower value 0.996 | S. cerevisiae deletion strains, locus YOR231W, strain MKK1, stronger effect = lower value 1.03 | S. cerevisiae deletion strains, locus YOR265W, strain rbl2, stronger effect = lower value 0.968 | S. cerevisiae deletion strains, locus YOR270C, strain vph1, stronger effect = lower value 0.952 | S. cerevisiae deletion strains, locus YOR290C, strain snf2, stronger effect = lower value 0.993 | S. cerevisiae deletion strains, locus YPL051W, strain arl3, stronger effect = lower value 0.967 | S. cerevisiae deletion strains, locus YPL055C, strain LGE1, stronger effect = lower value 0.946 | S. cerevisiae deletion strains, locus YPL078C, strain atp4, stronger effect = lower value 0.951 | S. cerevisiae deletion strains, locus YPL106C, strain sse1, stronger effect = lower value 0.982 | S. cerevisiae deletion strains, locus YPL240C, strain hsp82, stronger effect = lower value 0.949 | S. cerevisiae deletion strains, locus YPL241C, strain CIN2, stronger effect = lower value 0.995 | S. cerevisiae deletion strains, locus YPL256C, strain CLN2, stronger effect = lower value 1.08 | S. cerevisiae deletion strains, locus YPR141C, strain kar3, stronger effect = lower value 1 | S. cerevisiae strains, strain wild type, stronger effect = lower value 0.997
active: S. cerevisiae deletion strains, locus YKL085W, strain MDH1 (second series), stronger effect = lower value 0.484 | S. cerevisiae deletion strains, locus YKL085W, strain MDH1, stronger effect = lower value 0.484 | S. cerevisiae deletion strains, locus YKR001C, strain vps1, stronger effect = lower value 0.232 | S. cerevisiae deletion strains, locus YLR102C, strain apc9, stronger effect = lower value 0.243 | S. cerevisiae deletion strains, locus YLR268W, strain sec22, stronger effect = lower value 0.12 | S. cerevisiae deletion strains, locus YLR371W, strain rom2, stronger effect = lower value 0.152 | S. cerevisiae deletion strains, locus YLR418C, strain cdc73, stronger effect = lower value 0.146 | S. cerevisiae deletion strains, locus YML124C, strain tub3, stronger effect = lower value 0.329 | S. cerevisiae deletion strains, locus YMR078C, strain ctf18, stronger effect = lower value 0.548 | S. cerevisiae deletion strains, locus YMR223W, strain ubp8, stronger effect = lower value 0.129 | S. cerevisiae deletion strains, locus YNL271C, strain bni1, stronger effect = lower value 0.532 | S. cerevisiae deletion strains, locus YNL298W, strain CLA4, stronger effect = lower value 0.877 | S. cerevisiae deletion strains, locus YNL307C, strain MCK1, stronger effect = lower value 0.0701 | S. cerevisiae deletion strains, locus YOR136W, strain idh2, stronger effect = lower value 0.147 | S. cerevisiae deletion strains, locus YOR184W, strain ser1, stronger effect = lower value 0.0809 | S. cerevisiae deletion strains, locus YOR316C, strain cot1, stronger effect = lower value 0.171 | S. cerevisiae deletion strains, locus YPR119W, strain clb2, stronger effect = lower value 0.288 | S. cerevisiae deletion strains, locus YPR163C, strain tif3, stronger effect = lower value 0.0934 | S. cerevisiae deletion strains, locus YPR167C, strain met16, stronger effect = lower value 0.152 | S. cerevisiae deletion strains, strain wtn01, stronger effect = lower value 0.0828
